Measurements published in PubChem BioAssay (EPA / NIEHS).
Inconclusive results are not listed. Active and inactive are the calls of the source. Rule for the calls: active = hit-call score of the fitted dose curve at least 0.9, where 1 is the maximum; inconclusive = response in the unintended direction; inactive = score below 0.9.

Read-out: HMG-CoA synthase (HMGCS2), HMGCS2 (gene 3158)
Assay: CLD_HMGCS2_24hr: CellzDirect (CLD) Gene Expression Assay for HMG-CoA synthase (HMGCS2) at 24 hours (AID 2283691)
Protocol: CLD_24hr is a cell-based, multiplexed-readout assay that uses hepatocyte, a human liver primary cell, with measurements taken at 24 hours after chemical dosing in a 96-well plate.CLD_HMGCS2_24hr is one of 16 assay component(s) measured or calculated from the CLD_24hr assay. It is designed to make measurements of mRNA induction, a form of inducible reporter, as detected with chemiluminescence signals by Quantitative Nuclease Protection Assay (qNPA) technology.Data from the assay component CLD_HMGCS2_24hr was analyzed at the endpoint, CLD_HMGCS2_24hr, in the positive analysis fitting direction relative to DMSO as the negative control and baseline of activity. Using a type of inducible reporter, gain-of-signal activity can be used to understand changes in the reporter gene as they relate to the gene HMGCS2. Furthermore, this assay endpoint can be referred to as a primary readout. To generalize the intended target to other relatable targets, this assay endpoint is annotated to the lyase intended target family, where subfamily is HMG-CoA synthase.
Human hepatocyte cultures were treated daily for two consecutive days with fresh dosing solutions containing appropriate concentrations of the 320 ToxCast chemicals (chemical identities were blinded to CellzDirect and other ToxCast collaborators), vehicle control (0.2% DMSO), and positive control inducers as summarized in Table 1. Due to the large number of treatment groups and chemicals examined, the ToxCast chemicals were divided into two groups (spanning two independent cultures of hepatocytes from separate donor preparations (Hu778: ToxCast plates 1 and 2; Hu776: ToxCast plates 3 and 4). Each preparation of human hepatocyte cultures was treated with respective vehicle control, medium only control, set of six positive controls/reference chemicals for the five hepatic receptor pathways, and a subset of eight of the ToxCast chemicals (indoxacarb, pyrithiobac-sodium, norflurazon, cyhalofop-butyl, methomyl, thiram, acetochlor, and propiconazole). These replicate data, coupled with internal replicates designed within the blinded ToxCast chemical library, provided additional data to evaluate interindividual differences between hepatocyte preparations and their potential impact on chemical profiles.Cell morphology and integrity were evaluated using phase-contrast microscopy as an indicator of hepatocyte cell health (Tyson & Green, 1987). Cultures for each treatment group (i.e., media, vehicle [0.2% DMSO], positive control inducers [multiple concentrations], and the ToxCast chemicals [multiple concentrations]) were observed and cell morphology was assessed relative to vehicle control cultures at each harvest time point (0, 6, 24, or 48 h). […] Images were evaluated at the conclusion of the study to assess changes in cell integrity and account for the effects of chemical exposure on uncharacteristic changes in concentration-dependent gene expression profiles. The results from these determinations of apparent cytotoxicity were annotated (yes/no) alongside the corresponding qNPA data for reference.At the conclusion of each treatment period, hepatocyte cultures (96-well) were washed with 1 volume of HBSS, lysed by addition of 25 ul ArrayPlate lysis buffer (HTG, Tucson, AZ), and 70 ul/well of Denaturation Oil, denatured by incubation at 95C for 10 min, and frozen at approximately -70C until analysis by nuclease protection assay (qNPA) (Roberts et al., 2007). For qNPA analysis, cell lysates were thawed at 50C for approximately 30 min, qNPA probes were added, and samples were incubated at 95C for 10 min to begin the detection process by denaturing the target RNA, dissociating the duplexes and secondary structure hybridization. At the conclusion of the hybridization period, S1 nuclease reagent was added to each sample to digest all nonprotected nucleotides at 50C for 60-90 min. […]

Compound	outcome
CCOP(=S)(OCC)SCCSCC	inactive
COc1cc(OC)nc(Sc2cccc(Cl)c2C(=O)O)n1	inactive
CCCCOC(=O)[C@@H](C)Oc1ccc(Oc2ccc(C#N)cc2F)cc1	inactive
CN(C)[C@@H]1C(=O)C(C(N)=O)=C(O)[C@@]2(O)C(=O)C3=C(O)c4c(O)cccc4[C@@](C)(O)[C@H]3[C@H](O)[C@@H]12	inactive
CCOP(=O)(OCC)Oc1cc(C)nc(C(C)C)n1	inactive
CC(Oc1cccc(Cl)c1)C(=O)O (stereo not given)	inactive
CCc1cnc(C2=NC(C)(C(C)C)C(=O)N2)c(C(=O)O)c1 (stereo not given)	inactive
CC1=NNC(=O)N(/N=C/c2cccnc2)C1	inactive
COP(=O)(OC)C(O)C(Cl)(Cl)Cl (stereo not given)	inactive
CSC1=N[C@@](C)(c2ccccc2)C(=O)N1Nc1ccccc1	inactive
CC(=NC#N)N(C)Cc1ccc(Cl)nc1	inactive
O=C(O)c1cc(Oc2ccc(C(F)(F)F)cc2Cl)ccc1[N+](=O)[O-]	inactive
CC(COc1ccc(Oc2ccccc2)cc1)Oc1ccccn1 (stereo not given)	inactive
O=c1ccc(=O)[nH][nH]1	inactive
CC[C@H](C)[C@H]1O[C@]2(C=C[C@@H]1C)C[C@@H]1C[C@@H](C/C=C(\C)[C@@H](O[C@H]3C[C@H](OC)[C@@H](O[C@H]4C[C@H](OC)[C@@H](NC)[C@H](C)O4)[C@H](C)O3)[C@@H](C)/C=C/C=C3\CO[C@@H]4[C@H](O)C(C)=C[C@@H](C(=O)O1)[C@]34O)O2	inactive
CCCCOC(=O)c1ccccc1C(=O)O	inactive
CCCSP(=O)(OCC)SCCC	inactive
CNC(=O)ON=C(SC)C(=O)N(C)C	inactive
CCOP(=S)(OCC)OC(Cl)C(Cl)(Cl)Cl (stereo not given)	inactive
C[N+]1(C)CCCCC1	inactive
